# Screening results from PubChem BioAssay.
# Only some compounds are listed: those with a hit (about 2.8% of all), similar ones and a draw of the others.
# Giardia kill: kills Giardia lamblia; 340,000 compounds, 0.15% hits; activity change, % at 7.66 µM, hits read low; Giardia lamblia trophozoite viability; in the data active = activity change below about -80%; inconclusive = between about -30% and that limit;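 note: parasites exposed to compound for two days anaerobically before the ATP read; % is set by controls: 0 for no effect and ±100 for the full control effect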
#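 Luminescent ATP signal served as the viability read-out, measured 15-30 min after adding ATP detection reagent to trophozoites that had been incubated with compounds for 48 hrs at 37 deg C anaerobically at 100 cells/well.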
# D3 antag: D3 dopamine receptor (human) antagonism; D3R cells, DiscoveRx beta-arrestin luminescence, antagonist mode; stronger effect = lower value; max response, negative = inhibition, %; 360,000 compounds, 2.5% hits; in the data active = max response below about -50%; inconclusive = no clear call, values can overlap the other calls; note: % is set by controls: 0 for no effect and ±100 for the full control effect
# Target sequence (P35462 whole entry, looked up): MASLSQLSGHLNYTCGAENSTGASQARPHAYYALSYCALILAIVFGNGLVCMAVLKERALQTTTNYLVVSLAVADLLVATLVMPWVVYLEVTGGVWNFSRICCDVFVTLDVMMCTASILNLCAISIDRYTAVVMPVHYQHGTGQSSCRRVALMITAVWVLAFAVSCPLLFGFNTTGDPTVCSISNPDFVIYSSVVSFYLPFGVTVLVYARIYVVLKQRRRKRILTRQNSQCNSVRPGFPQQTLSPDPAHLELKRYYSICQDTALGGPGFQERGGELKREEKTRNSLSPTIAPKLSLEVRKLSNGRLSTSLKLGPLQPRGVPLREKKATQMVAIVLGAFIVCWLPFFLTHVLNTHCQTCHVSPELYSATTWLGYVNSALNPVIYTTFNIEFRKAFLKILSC
#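 Cells plated overnight at 1500 cells/well, then exposed to library compounds with dopamine controls for 90 minutes at 37 degrees C. DiscoveRx reagent added for 30–60 minutes at room temperature; luminescence read, quantitative HTS format.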
# B2AR arrestin: agonists driving beta-arrestin recruitment to human beta2-adrenergic receptor; P07550; beta-arrestin recruitment to beta2AR, cell-based reporter; Potency, µM (highest dose often 46.1 µM), without a hit: at the highest dose activation, most hits filed as activators; 330,000 compounds, 0.02% hits; active = well fitted activation curve with a large enough effect; inconclusive = small, poorly fitted or top-dose-only effect;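 note: potency is the fitted concentration of half-maximal effect; 0% = DMSO controls and full agonism = EC100 isoproterenol or metaproterenol; nearly all actives have a fitted effect of over 65% in size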
# D3 ag: agonists of human D3 dopamine receptor; max activation, %; 410,000 compounds, 0.58% hits; D3R DiscoveRx beta-arrestin cells, luminescence, 90 min; in the data active = max activation above about 30%; note: 0% is about no effect
#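 Agonist-mode cell screen: cells plated at 1500/well and incubated overnight at 37 °C, then exposed to library compounds for 90 min at 37 °C. Detection reagent was added for 30–60 min at room temperature, and luminescence was read.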
# Active calls of the source: *; ? = inconclusive; . = no result given; ! = not active in a repeat.
SMILES,Giardia kill,D3 antag,B2AR arrestin,D3 ag
CCCCCCCCNS(=O)(=O)CCNCc1ccccc1,4.4,-18.1,.,5.2
CCCCN(CC)CCNC(=O)c1cc2c(=O)[nH]c3ccccc3c2s1,9.9,-54.2*,-0.5%,-22.9
COc1cccc2c1cc1c(=O)n(CC(=O)N3CCN(c4ccccc4F)CC3)nc(C)n12,.,.,.,15.2
O=C(Nc1ccc(C(=O)NCCCN2CCCCC2)cc1)C1=CSCCO1,-26.2,12.0,0.2%,-5.1
CC1CCN(S(=O)(=O)c2ccc(S(=O)(=O)N3CCCC3)cc2)CC1,-14.8,5.7,3.5%,34.2*
Cc1ccc(-n2nnc3c(=O)n(CC(=O)N4CCOCC4)cnc32)cc1,14.7,-52.8*,-0.3%,-7.6
C=C1CC[C@H](O)CC1=C/C=C1\CCC[C@]2(C)[C@@H]([C@H](C)CC[C@@H](O)C(C)(C)O)CC[C@@H]12,.,.,.,6.3
OCCC1CN(Cc2ccccc2O)CCN1CCCc1ccccc1 (stereo unspecified),1.2,-75.1*,0.1%,-5.6
CC1=CN2C(=N)/C(=C/c3ccco3)C(=O)N=C2S1,-13.3,-59.7*,3.2%,-7.5
Cc1cc(C)n(-c2nc3ccccc3nc2Nc2ccc3[nH]c(=O)[nH]c3c2)n1,0.6,24.5,-0.4%,41.8*
CN(C)S(=O)(=O)c1ccc(C(=O)OCc2nnc(-c3ccccc3)o2)cc1,-2.9,-7.2,0.2%,4.6
CCN1CCN(C(CCc2ccccc2)C(=O)NC2CCCCC2)CC1 (stereo unspecified),.,-72.7*,.,-13.8
CCCCOc1ccccc1C(=O)N(Cc1cccc(F)c1)C1CCS(=O)(=O)C1 (stereo unspecified),.,.,.,2.9
O=S(=O)(c1cccc(C(F)(F)F)c1)N1CCN(c2nc(-c3cccs3)nc3cc(Cl)ccc23)CC1,2.5,.,.,.
CCCCC(=O)NC(c1ccc([N+](=O)[O-])cc1)c1c(O)ccc2ccccc12 (stereo unspecified),?,-51.8*,6.4%,-20.2
COc1cccc(C(=O)NC2CC3CCCC(C2)N3CC(=O)Nc2ccc(N(C)C)cc2)c1 (stereo unspecified),-9.7,7.9,-0.5%,-1.7
CN(Cc1ccccc1)C(=O)C1CCC(CNS(=O)(=O)c2ccc3c(c2)CCCC(=O)N3)CC1 (stereo unspecified),.,.,.,-0.8
Cc1onc(-c2c(F)cccc2Cl)c1C(=O)O/N=C(\N)c1ccc([N+](=O)[O-])o1,-8.1,7.9,0.1%,33.2*
O=C(CCN1CCc2ccccc2C1)Nc1cccc(F)c1,0.1,-65.7*,-0.6%,-10.1
COc1cccc(C(=O)NNC(=O)CCN2CCN(c3ccccc3)CC2)c1,5.1,?,2.5%,8.6
CC12CC3(C)CC(C)(C1)CC(C(=O)NCCc1ccc(S(N)(=O)=O)cc1)(C2)C3,7.8,-3.5,-0.7%,1.0
CCc1cccc(NC(=O)CSc2ncc3c(n2)-c2ccc(Cl)cc2N(Cc2ccccc2)S3(=O)=O)c1,.,.,.,-12.0
CN(C)c1nc(N/N=C/c2ccccc2O)nc(Nc2ccc(F)cc2)n1,5.7,-84.8*,?,-35.6
CCc1ccc2occ(CC(=O)Nc3ccc(C)c(C)c3)c2c1,.,.,.,0.6
CC(C)c1cccc(C(C)C)c1OCCCCN1CCCC1,1.1,-57.6*,-1.0%,-14.1
SMILES,Giardia kill,D3 antag,B2AR arrestin,D3 ag
CCCc1cc(-c2n[nH]c(C)c2-c2ccc(C(=O)OCC)o2)c(O)cc1O,3.8,-26.6,-0.6%,35.4*
COc1ccccc1OCC1CNC(=O)O1 (stereo unspecified),.,.,.,-0.4
Cc1ccc(CCNC(=O)NCc2noc3ccc(C)cc23)cc1,.,.,.,5.9
COc1ccc(C(=O)CCN2CCN(c3ccccc3F)CC2)cc1,1.5,-98.9*,-0.4%,-10.2
CCOc1ccc(OCc2ccc(C(=O)NCc3ccncc3)o2)cc1,0.1,11.3,-0.9%,6.3
CCN(CC)CCCCN1c2ccccc2Sc2ccccc21,14.6,-107.5*,-0.9%,-13.4
CCOC(=O)c1cnc(-n2nc(C)cc2C)nc1N(CC)CC,2.3,-58.6*,?,-10.6
O=C1NC[C@H](Cc2ccccc2)N(CC2CCN(CCC34CC5CC(CC(C5)C3)C4)CC2)C1=O,-27.7,0.0,.,-42.7
OCCC1CN(CCCc2ccccc2)CCN1Cc1ccc(F)cc1 (stereo unspecified),-6.6,-55.5*,0.0%,-33.6
CCOc1ccc(-n2c(N)c(C(=O)NCc3ccco3)c3nc4ccccc4nc32)cc1,0.2,-79.4*,0.0%,-12.7
C=C(C)[C@@H]1C2=CC(C(=O)OC)=C(C[C@@H](C(=C)C)[C@H]3O[C@H]3C3=C[C@H]1OC3=O)O2,-11.4,.,.,.
